About 83,000 compounds went through this panel and 20% of them were active in at least one assay; those are over-represented in the sample as a whole.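 Note: values are percent growth. 100 is the growth of untreated cells, values between 100 and 0 indicate rising inhibition; between -100 and 0 indicates cell death.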 Unmarked numbers belong to inactive results. The source made the active and inactive calls. Rule for the calls: active = growth percent below 10; inactive = the rest.

Consider 13 compounds from PubChem BioAssay (NCI).

Common to all, as to assay: NCI-60 one-dose screen, 48 h (100 = growth as untreated, 0 = no growth, -100 = all killed)
Conditions in all cases: 10 µM unless noted

The subject of assay [1] is SK-MEL-2 melanoma.
For assay [2], the system named is EKVX NSCLC.
Assay [3] deals with SN12C renal.
Assay [4] relates to UO-31 renal.
Assay [5] deals with TK-10 renal.
Assay [6] concerns ACHN renal.
Assay [7] concerns CAKI-1 renal.
Assay [8] relates to A498 renal.
Assay [9] concerns CCRF-CEM leukemia.
The test system of assay [10] is MOLT-4 leukemia.

As for `COc1cccc(Nc2ncnc3cc(NC(=O)CCl)ccc23)c1`, the growth is -45.3% (active) in [1]; -24.4% (active) in [2]; -74.7% (active) in assay [3]; -93.9% (active) in assay [4]; -13.2% (active) in assay [5]; -97.6% (active) in [6]. Moreover, the growth in assay [7] is -97.2% (active); in [8], -5.63% (active); in [9], -26.9% (active); in assay [10] it was -31% (active).

Turning to `CCN1C(=O)N(CC)C2Nn3c(s/c(=C\c4ccccc4Br)c3=O)=NC21` (stereo not given), the growth in [1] was 48.5%; in [2] it was 44.4%; in [3], 35.4%; in [4], 55%; in assay [5], 81.5%; in [6], 30.5%. In addition, the growth was 21.5% in [7], -0.799% (active) in assay [8], 15.2% in [9] and 23.2% in assay [10].

In the case of `CCN1C(=O)N(CC)C2C1N=C(SCc1ccc(Cl)cc1)N2/N=C/C=C/c1ccccc1OC` (stereo not given), the growth was 57.7% in [1]; 62.5% in assay [2]; 77.8% in [3]; 54.3% in assay [4]; 96.4% in assay [5]; 61.5% in assay [6]. Also, the growth in [7] is 42.2%; in [8], 54.6%; in [9], 46.4%; in [10], 55.3%.

For `C/C(Cc1ccc(Cl)cc1)=C(\c1ccc(OCCCN(C)C)cc1)c1ccc(OC(=O)Cc2ccccc2)cc1`, the growth in [1] was 100%; in assay [2] it was 101%; in [3], 105%; in [4], 96%; in assay [5], 98.4%; in assay [6], 107%. Also, the growth was 97% in assay [7], 113% in assay [8], 83.6% in [9] and 77.3% in [10].

Consider `CCc1n(Cc2ccc3ccccc3n2)cc[n+]1Cc1ccc2ccccc2n1`, for which the growth in [1] was -27.3% (active); in [2] it was 31.9%; in [3] it was 10.7%; in assay [4], 89.5%; in assay [5], 41.9%; in assay [6], 93.3%. In addition, the growth in assay [7] is 98%; in [8], 84.9%; in assay [9], 28.1%; in assay [10], 28.6%.

`[2H]C([2H])([2H])Oc1ccc(F)cc1/C=C/C(=O)/C=C(O)/C=C/c1cc(F)ccc1OC([2H])([2H])[2H]`: the growth in assay [1] was 98.2%; in assay [2], 107%; in [3], 90.7%; in assay [4], 91.5%; in assay [5] it was 121%; in [6], 106%. Also, the growth in assay [7] was 93.6%; in [8], 99.4%; in assay [9] it was 86.9%; in [10], 75.1%.

On to `CCN(CC)CCCOc1ccc2ncnc(Nc3ccc(Oc4cccc(C(F)(F)F)c4)c(Cl)c3)c2c1`, for which the growth in [1] was -14.7% (active); in [2], 23.4%; in assay [3], 47.1%; in assay [4], 0.274% (active); in assay [5] it was 25.7%; in assay [6], -13.4% (active). The growth was -24.4% (active) in assay [7], 21.3% in assay [8], 1.81% (active) in [9] and 0.414% (active) in assay [10].

For the compound `CC1(C)CC[C@]2(CO)CC[C@]3(C)[C@H](CC[C@@H]4[C@@]5(C)CCCNC(C)(C)[C@@H]5CC[C@]43C)[C@H]2[C@H]1O`, the growth in assay [1] is 102%; in assay [2] it was 95.2%; in assay [3] it was 86.2%; in assay [4], 72.6%; in assay [5], 86.5%; in assay [6] it was 101%. The growth in [7] was 95.3%; in assay [8], 93.4%; in assay [9], 61.2%; in [10] it was 54.1%.

Regarding `Cc1ccc(C)c2c(C)c(C(=O)Nc3cccc(-n4cccn4)c3)oc12`, the growth in assay [1] is 66.3% [50 µM]; in [2] it was 53.8% [50 µM]; in assay [3], 70% [50 µM]; in assay [4] it was 40.7% [50 µM]; in assay [5], 82.1% [50 µM]; in assay [6] it was 64.9% [50 µM]. The growth is 44.6% [50 µM] in assay [7], 55.6% [50 µM] in assay [8], 42.4% [50 µM] in [9] and 42.2% [50 µM] in assay [10].

Consider `CCN1C(=O)N(CC)C2C1NC(=S)N2/N=C/c1ccc(C(F)(F)F)cc1` (stereo not given), for which the growth is 87.9% in [1]; 81.6% in assay [2]; 82.4% in assay [3]; 62.3% in [4]; 95% in [5]; 79% in assay [6]. For the same compound, the growth in assay [7] was 37%; in assay [8] it was 44.9%; in [9], 80.2%; in [10], 70.5%.

For `CCCn1nc(C(=O)N(C)Cc2ccccc2)c2c1CCC(N1CCc3ccccc31)C2` (stereo not given), the growth in [1] was 106%; in [2], 95.2%; in assay [3], 98.9%; in assay [4], 81.4%; in [5], 105%; in [6], 96%. Moreover, the growth in [7] is 86.7%; in assay [8], 95.9%; in assay [9] it was 96.6%; in [10], 89.9%.

For the compound `COC(=O)c1c2c(c(C)[n+]([O-])c1C)C(=O)C(NCc1cccc(Cl)c1)=CC2=O`, the growth in [1] was 33.7%; in assay [2] it was 46.2%; in assay [3], 0.796% (active); in assay [4], 50.6%; in assay [5], 73.5%; in assay [6] it was 26.6%. Besides, the growth in assay [7] is 42.2%; in [8], 106%; in assay [9] it was 17.5%; in assay [10], -12.6% (active).

Take `CCN1CCN(CC(=O)Nc2ccc(-c3cn4c(n3)sc3cc(Oc5ccnc(C(=O)NC)c5)ccc34)cc2)CC1`: the growth in [1] was 42.5%; in assay [2] it was 100%; in assay [3], 85.9%; in assay [4], 60.1%; in assay [5], 89.5%; in assay [6], 73.2%. The growth in [7] was 67.4%; in assay [8] it was 81.8%; in assay [9], 44.9%; in assay [10], 60.6%.
